Records with an inconclusive call do not appear. Calls of active or inactive are those of the source. How the source made its calls: active means hit-call score of the fitted dose curve at least 0.9, where 1 is the maximum; inconclusive means response in the unintended direction; inactive means score below 0.9.
These compounds were tested on ABC Transporter (ABCB1), ABCB1 (gene 5243) (assay: CLD_ABCB1_24hr: CellzDirect (CLD) Gene Expression Assay for ABC Transporter (ABCB1) at 24 hours (AID 2283684);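 on AC50: potency for increase in ABCB1 mRNA relative to DMSO vehicle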).
Method: CLD_24hr is a cell-based, multiplexed-readout assay that uses hepatocyte, a human liver primary cell, with measurements taken at 24 hours after chemical dosing in a 96-well plate.CLD_ABCB1_24hr is one of 16 assay component(s) measured or calculated from the CLD_24hr assay. It is designed to make measurements of mRNA induction, a form of inducible reporter, as detected with chemiluminescence signals by Quantitative Nuclease Protection Assay (qNPA) technology.Data from the assay component CLD_ABCB1_24hr was analyzed at the endpoint, CLD_ABCB1_24hr, in the positive analysis fitting direction relative to DMSO as the negative control and baseline of activity. Using a type of inducible reporter, gain-of-signal activity can be used to understand changes in the reporter gene as they relate to the gene ABCB1. Furthermore, this assay endpoint can be referred to as a primary readout. To generalize the intended target to other relatable targets, this assay endpoint is annotated to the transporter intended target family, where subfamily is ABC transporter.
Human hepatocyte cultures were treated daily for two consecutive days with fresh dosing solutions containing appropriate concentrations of the 320 ToxCast chemicals (chemical identities were blinded to CellzDirect and other ToxCast collaborators), vehicle control (0.2% DMSO), and positive control inducers as summarized in Table 1. Due to the large number of treatment groups and chemicals examined, the ToxCast chemicals were divided into two groups (spanning two independent cultures of hepatocytes from separate donor preparations (Hu778: ToxCast plates 1 and 2; Hu776: ToxCast plates 3 and 4). Each preparation of human hepatocyte cultures was treated with respective vehicle control, medium only control, set of six positive controls/reference chemicals for the five hepatic receptor pathways, and a subset of eight of the ToxCast chemicals (indoxacarb, pyrithiobac-sodium, norflurazon, cyhalofop-butyl, methomyl, thiram, acetochlor, and propiconazole). These replicate data, coupled with internal replicates designed within the blinded ToxCast chemical library, provided additional data to evaluate interindividual differences between hepatocyte preparations and their potential impact on chemical profiles.Cell morphology and integrity were evaluated using phase-contrast microscopy as an indicator of hepatocyte cell health (Tyson & Green, 1987). Cultures for each treatment group (i.e., media, vehicle [0.2% DMSO], positive control inducers [multiple concentrations], and the ToxCast chemicals [multiple concentrations]) were observed and cell morphology was assessed relative to vehicle control cultures at each harvest time point (0, 6, 24, or 48 h). […] Images were evaluated at the conclusion of the study to assess changes in cell integrity and account for the effects of chemical exposure on uncharacteristic changes in concentration-dependent gene expression profiles. The results from these determinations of apparent cytotoxicity were annotated (yes/no) alongside the corresponding qNPA data for reference.At the conclusion of each treatment period, hepatocyte cultures (96-well) were washed with 1 volume of HBSS, lysed by addition of 25 ul ArrayPlate lysis buffer (HTG, Tucson, AZ), and 70 ul/well of Denaturation Oil, denatured by incubation at 95C for 10 min, and frozen at approximately -70C until analysis by nuclease protection assay (qNPA) (Roberts et al., 2007). For qNPA analysis, cell lysates were thawed at 50C for approximately 30 min, qNPA probes were added, and samples were incubated at 95C for 10 min to begin the detection process by denaturing the target RNA, dissociating the duplexes and secondary structure hybridization. At the conclusion of the hybridization period, S1 nuclease reagent was added to each sample to digest all nonprotected nucleotides at 50C for 60-90 min. […]
In the case of `CCOC1Oc2ccc(OS(C)(=O)=O)cc2C1(C)C` (stereo not given), the outcome is reported as “inactive”.
`COP(=O)(OC)OC=C(Cl)Cl` was tested, and the outcome was “inactive”.
In the case of `COc1nn(CSP(=S)(OC)OC)c(=O)s1`, the outcome is reported as “inactive”.
For `CCC(C)Nc1c([N+](=O)[O-])cc(C(C)(C)C)cc1[N+](=O)[O-]` (stereo not given), the outcome was “inactive”.
`C[C@H]1[C@H](c2ccc(Cl)cc2)SC(=O)N1C(=O)NC1CCCCC1` was tested, and the AC50 was 35.2 µM (active).
`O=C(NC(=O)c1c(F)cccc1F)Nc1ccc(OC(F)(F)C(F)OC(F)(F)F)c(Cl)c1` (stereo not given) was tested, and the outcome was “inactive”.
For `CNC(=O)CSP(=S)(OC)OC`, the outcome was “inactive”.
With `CCCN(CCC)c1c([N+](=O)[O-])cc(C(F)(F)F)cc1[N+](=O)[O-]` the outcome was “inactive”.
With `CC(C)OC(=O)Nc1cccc(Cl)c1` the outcome was “inactive”.
In the case of `CC(C)N(C(=O)COc1nnc(C(F)(F)F)s1)c1ccc(F)cc1`, the outcome is reported as “inactive”.
`COP(=S)(OC)Oc1ccc([N+](=O)[O-])cc1` was tested, and the outcome was “inactive”.
`CC1(C)C(C=C(Cl)Cl)C1C(=O)OC(C#N)c1ccc(F)c(Oc2ccccc2)c1` (stereo not given) was tested, and the outcome was “inactive”.
`Oc1cc(Cl)ccc1Oc1ccc(Cl)cc1Cl` was tested, and the outcome was “inactive”.
`CCOc1nc(NC)nc(NC(=O)NS(=O)(=O)c2ccccc2C(=O)OC)n1` was tested, and the outcome was “inactive”.
With `O=C(O)CCCOc1ccc(Cl)cc1Cl` the outcome was “inactive”.
In the case of `N#CN`, the outcome is reported as “inactive”.
`CCOCN(C(=O)CCl)c1c(C)cccc1CC` was tested, and the outcome was “inactive”.
`COC(=O)c1ccccc1S(=O)(=O)NC(=O)N(C)c1nc(C)nc(OC)n1` was tested, and the outcome was “inactive”.
With `CCCN(CCOc1c(Cl)cc(Cl)cc1Cl)C(=O)n1ccnc1` the AC50 was 32.7 µM (active).
In the case of `[2H]C1([2H])[n+]2ccccc2-c2cccc[n+]2C1([2H])[2H]`, the outcome is reported as “inactive”.
`CN1CSC(=S)N(C)C1` was tested, and the outcome was “inactive”.
In the case of `O=C(O)COc1ccc(Cl)cc1Cl`, the outcome is reported as “inactive”.
In the case of `Clc1ccccc1-c1nnc(-c2ccccc2Cl)nn1`, the outcome is reported as “inactive”.
`Cc1[nH]c(=O)n(C(C)(C)C)c(=O)c1Cl` was tested, and the outcome was “inactive”.
With `O=S1OCC2C(CO1)C1(Cl)C(Cl)=C(Cl)C2(Cl)C1(Cl)Cl` (stereo not given) the outcome was “inactive”.
With `COC(=O)c1ccccc1S(=O)(=O)NC(=O)Nc1nc(C)nc(OC)n1` the outcome was “inactive”.
For `ClC1C(Cl)C(Cl)C(Cl)C(Cl)C1Cl` (stereo not given), the outcome was “inactive”.
In the case of `CC(C)(C)C(O)C(Oc1ccc(Cl)cc1)n1cncn1` (stereo not given), the outcome is reported as “inactive”.
For `COC(=O)c1ccccc1CS(=O)(=O)NC(=O)Nc1nc(OC)cc(OC)n1`, the outcome was “inactive”.
`C#CCN1C(=O)COc2cc(F)c(N3C(=O)C4=C(CCCC4)C3=O)cc21` was tested, and the outcome was “inactive”.
With `CC[C@H](C)[C@H]1O[C@]2(C=C[C@@H]1C)C[C@@H]1C[C@@H](C/C=C(\C)[C@@H](O[C@H]3C[C@H](OC)[C@@H](O[C@H]4C[C@H](OC)[C@@H](O)[C@H](C)O4)[C@H](C)O3)[C@@H](C)/C=C/C=C3\CO[C@@H]4[C@H](O)C(C)=C[C@@H](C(=O)O1)[C@]34O)O2` (tested in a mixture with another compound) the AC50 was 5.84 µM (active).
In the case of `CCN(CC)C(=O)SCc1ccc(Cl)cc1`, the outcome is reported as “inactive”.
`CC(C)(C)C(O)/C(=C\c1ccc(Cl)cc1Cl)n1cncn1` (stereo not given) was tested, and the AC50 was 29.4 µM (active).
With `CCc1ccc(C(=O)NN(C(=O)c2cc(C)cc(C)c2)C(C)(C)C)cc1` the outcome was “inactive”.
For `O=[N+]([O-])c1c(Cl)c(Cl)c(Cl)c(Cl)c1Cl`, the outcome was “inactive”.
In the case of `O=C(O)C(F)(F)C(F)(F)C(F)(F)C(F)(F)C(F)(F)C(F)(F)C(F)(F)F`, the outcome is reported as “inactive”.
For `OCCOc1ccccc1`, the outcome was “inactive”.
With `CCS(=O)(=O)c1cccnc1S(=O)(=O)NC(=O)Nc1nc(OC)cc(OC)n1` the outcome was “inactive”.
For `N#Cc1c(Cl)c(Cl)c(Cl)c(C#N)c1Cl`, the outcome was “inactive”.
For `CCC(C)(C)C(=O)OC1=C(c2ccc(Cl)cc2Cl)C(=O)OC12CCCCC2`, the outcome was “inactive”.
